Pf Dd2 growth = qHTS Primary assay for Inhibitors of Plasmodium falciparum Dd2 growth in vitro; actives 4.3% (n = 120,000); Potency, µM (top dose mostly 28.9 µM), without a hit: at the highest dose activity, negative = inhibition, usual class: inhibitors; P. falciparum Dd2 growth, SYBR Green, 72 h; active means well fitted inhibition curve with a large enough effect;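 further: plate controls were DMSO vehicle for no effect and reference drug for full effect; nearly all actives have a fitted effect of over 65% in size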
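Infected erythrocytes (Dd2, 0.3% parasitemia, 2.5% hematocrit final) are added to compound in RPMI-1640/Albumax II medium, grown 72 h at 37C in low oxygen, then lysed with saponin/Triton-X containing SYBR Green and read by fluorescence.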
* marks the source's active call; other numbers are inactive results; i = inactive; ! = repeats disagree; [ ] = dose if it differs, or a comment. The entries come from a sample that favours hits as a whole. Potency means the concentration at half of the fitted maximal effect.

SMILES | Pf Dd2 growth
Cn1cc(C(=O)N2CCC(OC3CCN(S(C)(=O)=O)CC3)CC2)cn1 | 40.5%
C[C@@H](NS(C)(=O)=O)c1onc(-c2ccc(F)cc2)c1C(=O)O | 15.5%[44.1 µM]
Fc1ccccc1CN1CCNc2cnc(Nc3ccccc3)cc2C1 | i
CN(C)c1nc2c(c(=O)[nH]1)CCN(Cc1ccccc1Br)CC2 | 1.12µM*
O=C(c1cccc(C(F)(F)F)c1)N1CCC(c2nn(-c3ccc(Cl)cc3)c(=O)[nH]2)CC1 | i
Cc1cc(CN2C[C@@H](CO)[C@H](NC(=O)c3ccccc3)C2)n(C)n1 | 35.2%
N#Cc1cccc(-c2ncc3c(n2)OCCN(Cc2ccc(F)cc2F)C3=O)c1 | -12.2%[44.1 µM]
NC(=O)[C@H]1C[C@@H](O)[C@H](O)[C@H]2[C@@H]1SC(=Nc1ccccc1)N2Cc1ccccc1 | -12.9%[44.1 µM]
C=CCn1cc2c3c(cccc31)[C@H](CC(C)C)N[C@H](C(=O)NCCN1CCOCC1)C2 | i
CN(C)c1ccc(C(=O)N2CC[C@H]3NC(=O)N(c4ccc(Oc5ccccc5)cc4)C(=O)[C@H]32)cc1 | i
COC(=O)CNC(=O)N1CCCCCCN(C)C(=O)[C@@H]2CCC[C@@H]21 | 17.0%
CC(=O)N1CCC(Nc2ncccc2-c2cc(-c3ccccc3)nc3c(C)noc23)CC1 | -19.3%[44.1 µM]
COC(=O)[C@@H]1Cc2ncn(C)c2CN1S(=O)(=O)c1ccc(C)cc1 | i
CCNC(=O)N(C1CC1)C1CCOC2(CCN(C(=O)COc3ccc(C)cc3)CC2)C1 (configuration not stated) | i
CCc1ccc(NC(=O)Cn2c(-c3ccc(Cl)cc3)nc(C)c(CCO)c2=O)cc1 | -11.7%
COc1ccc(Cl)cc1NC(=O)CSc1nc2c([nH]c3ccccc32)c(=O)n1-c1ccccc1 | 4.47µM*
Cc1cc2c(cc1C)NC(CC(=O)Nc1ccccc1)C(=O)N2 (configuration not stated) | i
COc1cc(F)ccc1-c1cc2c(ccn2C)c(C(=O)NCCc2cnc[nH]2)n1 | -15.1%[44.1 µM]
O=C(NC1CCCc2c1cnn2-c1ccc(F)cc1F)c1c(F)cccc1Cl (configuration not stated) | -23.9%
Cc1ccc(Cn2cnc3nc4c(cc3c2=O)CCCC4)cc1 | -23.8%
CCC1(O)CCC12CCN(C(=O)c1cnccc1C)CC2 (configuration not stated) | i
COC(=O)CCNC(=O)C1CN(S(=O)(=O)c2cccnc2)CC12CCCCC2 (configuration not stated) | -10.1%
COc1ccc(C(=O)N2CCCC(Cc3ncc(C)n3Cc3ccc(F)cc3)C2)cn1 (configuration not stated) | i
CNC(=O)c1cc(-c2ccc(OC)nc2)cc2c1OCCN2Cc1cccnc1 | i
Cn1cccc1CN[C@H]1[C@H](O)[C@@H](N2CCC(C(N)=O)CC2)[C@@H]2OC[C@H]1O2 | 42.7%[44.1 µM]
SMILES | Pf Dd2 growth
COCCNC(=O)c1ccc(OC2CCN(Cc3ccc(C)s3)CC2)c(Cl)c1 | 6.31µM*
COc1ccc(CNC(=O)[C@@H]2Cc3nc[nH]c3CN2Cc2ccc(C(=O)O)cc2)cc1 | 0.6%[44.1 µM]
CCCN1CCN(CCCNC(=O)c2cc3c(=O)[nH]c4ccccc4c3s2)CC1 | 12.6µM*
Cc1cnc(C)c(-c2cc(O)c3c(c2)CN(C(=O)c2ccncn2)CCO3)n1 | -14.3%
CCCNC(=O)N1CCn2nc(C(O)c3ccccc3)cc2C1 (configuration not stated) | -8.8%
Cc1cc(-c2nc3ncccc3[nH]2)c(C)[nH]1 | 28.2µM*!
CC1=NOC2(CCN(Cc3ccc(C)cc3)CC2)C1 | i
O=C(NCc1nnc2ccc(-c3ccccc3)nn12)c1cc(F)ccc1Cl | 5.1%
CC1=C[C@@H](CNC(=O)c2ccccc2)[C@H](C(C)C)C[C@H]1Cc1nnc(-c2cncn2C)o1 | -5.8%[44.1 µM]
COC(=O)C1=C(C)N=C2SC=C(CC(=O)NCc3ccccc3)N2C1c1ccccc1F (configuration not stated) | -19.2%
Cc1cc(C)c2nc(N(Cc3cccnc3)C(=O)Cc3ccccc3)sc2c1 | 10µM*
O=C(c1cccc(=O)[nH]1)N1CC[C@@H](c2ccc3c(c2)OCO3)[C@H](O)C1 | 27.6%
O=C(N[C@@H]1C[C@H](Cn2cc(C3CC3)nn2)[C@@H](O)[C@H]1O)c1cccnc1 | -17.8%[44.1 µM]
CC1=C[C@@H](CNC(=O)C2CCCCC2)[C@H](C(C)C)C[C@H]1CC(=O)NCc1cccnc1 | -22.0%[44.1 µM]
Cc1ccc(-c2nnc(C3CN(C(=O)CCC4CCCC4)CC34CCOCC4)o2)cc1 (configuration not stated) | -4.6%
COc1ccc(N2CCN(C(=O)CCS(=O)(=O)c3cc(Br)cc4c3N(C(=O)C3CC3)CC4)CC2)cc1 | 5.01µM*
COc1ccc(OC)c(CCNC(=O)c2csc3c2CCCCC3)c1 | 4.8%
